Article PMC5540273 (PLoS ONE, 2017)

tested on: ULK2; details: concentration: 1 μM, replicates: in singlicate; n = 1
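Also: KINOMEscan kinase panel screen.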

**Q.** How did the “%Inh” value turn out when `CS(=O)(=O)c1ccc(-c2c(-c3ncn[nH]3)sc(N3CCOCC3)c2C#N)cc1` was run?
**A.** 36%

**Q.** How did the “%Inh” value turn out when `CCn1c(-c2cccnc2O)nc2cnccc21` [SB-736715] was run?
**A.** 0%

**Q.** How did the “%Inh” value turn out when `Cc1cc(-c2ccc3c(c2)CC[C@@H](N[C@@H](C)c2ccccc2)C3)cnc1N.Cl` [GW412617] was run?
**A.** 8%

**Q.** Which “%Inh” value does the source give for `COc1ccccc1CNC(=O)c1cc(C(=O)c2ccccc2C)c[nH]1` [GSK364507] here?
**A.** 0%

**Q.** For `Cc1cccc(-c2nc(-c3ccc(S(C)(=O)=O)cc3)sc2-c2ccnc(NCCc3ccccc3)c2)c1`, which “%Inh” value is on record?
**A.** 8%

**Q.** `CC(=O)Nc1nc2cnc(Nc3cc(NC(=O)c4cccc(CCC#N)c4)ccc3C)nc2s1` was tested. Which “%Inh” value did it give?
**A.** 20%

**Q.** For `Cc1cccc(-c2nc(C)cc(Nc3ccncc3)n2)n1` [GSK257997], which “%Inh” value is on record?
**A.** 0%

**Q.** How did the “%Inh” value turn out when `CS(=O)(=O)c1ccc(-c2nc3n(c2-c2ccncc2)CCC3)cc1` [SKF-105942] was run?
**A.** 0%

**Q.** With `Cl.c1ccc(-c2n[nH]cc2-c2ccnc(-c3ccc(CN4CCOCC4)cc3)c2)nc1` [GW776245] as the compound, how does the “%Inh” value read?
**A.** 0%

**Q.** With `Nc1ncnc2[nH]c(-c3ccccc3)nc12` [AH5015] as the compound, how does the “%Inh” value read?
**A.** 5%

**Q.** For `O=C(O)COc1ncnc2cc(-c3ccc4[nH]ncc4c3)sc12`, which “%Inh” value is on record?
**A.** 26%

**Q.** For `COc1cc2ncn(-c3cc(OCC4CCCO4)c(C(N)=O)s3)c2cc1OC` (stereo not shown) [GSK204607], which “%Inh” value is on record?
**A.** 0%

**Q.** Which “%Inh” value does the source give for `Cc1ccc(NC(=O)Nc2cc(C(C)(C)C)nn2-c2ccccc2)cc1` [GSK1014915] here?
**A.** 0%

**Q.** `Cc1cccc(-c2nc(Nc3ccc4[nH]ncc4c3)c3ccccc3n2)n1` [GW857175] was tested. Which “%Inh” value did it give?
**A.** 8%

**Q.** For `CC(C)(C)c1ccc(C(=O)Nc2cn3cc(Cl)ccc3n2)cc1`, which “%Inh” value is on record?
**A.** 0%

**Q.** For `Cn1cncc1-c1ccc2ncnc(Nc3ccc(OCc4ccccc4)cc3)c2c1` [GW320571], which “%Inh” value is on record?
**A.** 0%

**Q.** With `O=C(Nc1n[nH]c2nc(-c3nccs3)c(Br)cc12)C1CC1` [SB-742251] as the compound, how does the “%Inh” value read?
**A.** 7%

**Q.** With `CN1C(=O)C(Nc2ccc(Cl)c(C(=O)O)c2)=C(c2ccc(Cl)cc2)C1=O` [SB-404290] as the compound, how does the “%Inh” value read?
**A.** 2%

**Q.** With `Cc1cc(N2Cc3ccccc3C2)nc(Nc2ccc(S(=O)(=O)N3CCOCC3)cc2)n1.Cl` [GSK1669917] as the compound, how does the “%Inh” value read?
**A.** 0%

**Q.** `CN(C)CCN(C)C(=O)c1cc(-c2ccncc2)c(-c2ccc(Cl)c(O)c2)o1.Cl.Cl` [SB-710397] was tested. Which “%Inh” value did it give?
**A.** 0%

**Q.** How did the “%Inh” value turn out when `Cc1csc(-c2nc(Nc3ccncc3)c3ccccc3n2)n1` [GW869640] was run?
**A.** 23%

**Q.** How did the “%Inh” value turn out when `Cc1ccc(NC(=O)Nc2cccc(Cl)c2)cc1-c1ccc(C(=O)Nc2ccncc2)cc1` [GSK1398468] was run?
**A.** 0%

**Q.** How did the “%Inh” value turn out when `O=C(Nc1n[nH]c2cc(-c3cccc(F)c3F)ccc12)C1CC1` [SB-733894] was run?
**A.** 51%

**Q.** `O=C(Nc1ccccc1)Nc1cccc(Oc2ccc3nccn3n2)c1` was tested. Which “%Inh” value did it give?
**A.** 0%

**Q.** With `Cl.O=C(Nc1cccc(-c2nn3ncccc3c2-c2ccnc(Nc3cccnc3)n2)c1)c1c(F)cccc1F` [GSK312879] as the compound, how does the “%Inh” value read?
**A.** 0%

**Q.** `O=C(Nc1n[nH]c2nc(-c3nccs3)c(Br)cc12)C1CCCC1` [SB-742609] was tested. Which “%Inh” value did it give?
**A.** 0%

**Q.** Which “%Inh” value does the source give for `COc1cc(Nc2nccc(N3CCC(NC(=O)Nc4cc(C)ccc4C)C3)n2)cc(OC)c1OC` (stereo not shown) [GSK1379762] here?
**A.** 4%

**Q.** How did the “%Inh” value turn out when `COc1cc2nccc(Nc3ccc(NC(=O)c4ccc(C)cc4)c(O)c3)c2cc1OC.Cl` [GW440132] was run?
**A.** 0%

**Q.** How did the “%Inh” value turn out when `O=C(Nc1ccc2c(c1)OCO2)NC1CCN(c2ccnc(Nc3ccc(F)cc3)n2)C1` (stereo not shown) [GSK1379724] was run?
**A.** 0%

**Q.** For `O=C1NC(=O)C(N2CCc3ccccc32)=C1c1ccccc1Cl` [SB-373598], which “%Inh” value is on record?
**A.** 6%

**Q.** For `Fc1cccc(COc2nnc(-c3ccc4c(c3)CCO4)o2)c1`, which “%Inh” value is on record?
**A.** 14%

**Q.** With `Cc1cccc(-c2nc(Nc3cccc(C(N)=O)c3)c3ccccc3n2)n1` [GW876019] as the compound, how does the “%Inh” value read?
**A.** 0%

**Q.** With `Cc1c(O)cccc1Nc1ccnc2ccc(C(F)(F)F)cc12.Cl` [GW466413] as the compound, how does the “%Inh” value read?
**A.** 0%

**Q.** How did the “%Inh” value turn out when `COc1ccc(Nc2nccc(-c3cccc(NC(=O)c4cc5cc(F)ccc5[nH]4)c3)n2)cc1` [GSK1229782] was run?
**A.** 0%

**Q.** How did the “%Inh” value turn out when `Cc1cc(NCC(c2ccccc2)c2ccccc2)nc(NCc2ccc(C(F)(F)F)cc2)n1` [GW497681] was run?
**A.** 0%

tested on: ULK3; details: concentration: 1 μM, replicates: in singlicate; n = 1

**Q.** Which “%Inh” value does the source give for `CS(=O)(=O)c1ccc(-c2c(-c3ncn[nH]3)sc(N3CCOCC3)c2C#N)cc1` here?
**A.** 7%

**Q.** How did the “%Inh” value turn out when `CCn1c(-c2cccnc2O)nc2cnccc21` [SB-736715] was run?
**A.** 0%

**Q.** Which “%Inh” value does the source give for `Cc1cc(-c2ccc3c(c2)CC[C@@H](N[C@@H](C)c2ccccc2)C3)cnc1N.Cl` [GW412617] here?
**A.** 16%

**Q.** For `COc1ccccc1CNC(=O)c1cc(C(=O)c2ccccc2C)c[nH]1` [GSK364507], which “%Inh” value is on record?
**A.** 9%

**Q.** Which “%Inh” value does the source give for `Cc1cccc(-c2nc(-c3ccc(S(C)(=O)=O)cc3)sc2-c2ccnc(NCCc3ccccc3)c2)c1` here?
**A.** 0%

**Q.** Which “%Inh” value does the source give for `CC(=O)Nc1nc2cnc(Nc3cc(NC(=O)c4cccc(CCC#N)c4)ccc3C)nc2s1` here?
**A.** 0%

**Q.** Which “%Inh” value does the source give for `Cc1cccc(-c2nc(C)cc(Nc3ccncc3)n2)n1` [GSK257997] here?
**A.** 6%

**Q.** Which “%Inh” value does the source give for `CS(=O)(=O)c1ccc(-c2nc3n(c2-c2ccncc2)CCC3)cc1` [SKF-105942] here?
**A.** 11%

**Q.** Which “%Inh” value does the source give for `Cl.c1ccc(-c2n[nH]cc2-c2ccnc(-c3ccc(CN4CCOCC4)cc3)c2)nc1` [GW776245] here?
**A.** 20%

**Q.** How did the “%Inh” value turn out when `Nc1ncnc2[nH]c(-c3ccccc3)nc12` [AH5015] was run?
**A.** 20%

**Q.** How did the “%Inh” value turn out when `O=C(O)COc1ncnc2cc(-c3ccc4[nH]ncc4c3)sc12` was run?
**A.** 33%

**Q.** Which “%Inh” value does the source give for `COc1cc2ncn(-c3cc(OCC4CCCO4)c(C(N)=O)s3)c2cc1OC` (stereo not shown) [GSK204607] here?
**A.** 0%

**Q.** For `Cc1ccc(NC(=O)Nc2cc(C(C)(C)C)nn2-c2ccccc2)cc1` [GSK1014915], which “%Inh” value is on record?
**A.** 13%

**Q.** For `Cc1cccc(-c2nc(Nc3ccc4[nH]ncc4c3)c3ccccc3n2)n1` [GW857175], which “%Inh” value is on record?
**A.** 18%

**Q.** With `CC(C)(C)c1ccc(C(=O)Nc2cn3cc(Cl)ccc3n2)cc1` as the compound, how does the “%Inh” value read?
**A.** 10%

**Q.** Which “%Inh” value does the source give for `Cn1cncc1-c1ccc2ncnc(Nc3ccc(OCc4ccccc4)cc3)c2c1` [GW320571] here?
**A.** 14%

**Q.** For `O=C(Nc1n[nH]c2nc(-c3nccs3)c(Br)cc12)C1CC1` [SB-742251], which “%Inh” value is on record?
**A.** 0%

**Q.** `CN1C(=O)C(Nc2ccc(Cl)c(C(=O)O)c2)=C(c2ccc(Cl)cc2)C1=O` [SB-404290] was tested. Which “%Inh” value did it give?
**A.** 24%

**Q.** For `Cc1cc(N2Cc3ccccc3C2)nc(Nc2ccc(S(=O)(=O)N3CCOCC3)cc2)n1.Cl` [GSK1669917], which “%Inh” value is on record?
**A.** 0%

**Q.** `CN(C)CCN(C)C(=O)c1cc(-c2ccncc2)c(-c2ccc(Cl)c(O)c2)o1.Cl.Cl` [SB-710397] was tested. Which “%Inh” value did it give?
**A.** 9%

**Q.** With `Cc1csc(-c2nc(Nc3ccncc3)c3ccccc3n2)n1` [GW869640] as the compound, how does the “%Inh” value read?
**A.** 50%

**Q.** `Cc1ccc(NC(=O)Nc2cccc(Cl)c2)cc1-c1ccc(C(=O)Nc2ccncc2)cc1` [GSK1398468] was tested. Which “%Inh” value did it give?
**A.** 5%

**Q.** How did the “%Inh” value turn out when `O=C(Nc1n[nH]c2cc(-c3cccc(F)c3F)ccc12)C1CC1` [SB-733894] was run?
**A.** 4%

**Q.** `O=C(Nc1ccccc1)Nc1cccc(Oc2ccc3nccn3n2)c1` was tested. Which “%Inh” value did it give?
**A.** 0%

**Q.** `Cl.O=C(Nc1cccc(-c2nn3ncccc3c2-c2ccnc(Nc3cccnc3)n2)c1)c1c(F)cccc1F` [GSK312879] was tested. Which “%Inh” value did it give?
**A.** 5%

**Q.** Which “%Inh” value does the source give for `O=C(Nc1n[nH]c2nc(-c3nccs3)c(Br)cc12)C1CCCC1` [SB-742609] here?
**A.** 18%

**Q.** With `COc1cc(Nc2nccc(N3CCC(NC(=O)Nc4cc(C)ccc4C)C3)n2)cc(OC)c1OC` (stereo not shown) [GSK1379762] as the compound, how does the “%Inh” value read?
**A.** 92.4%

**Q.** Which “%Inh” value does the source give for `COc1cc2nccc(Nc3ccc(NC(=O)c4ccc(C)cc4)c(O)c3)c2cc1OC.Cl` [GW440132] here?
**A.** 7%

**Q.** `O=C(Nc1ccc2c(c1)OCO2)NC1CCN(c2ccnc(Nc3ccc(F)cc3)n2)C1` (stereo not shown) [GSK1379724] was tested. Which “%Inh” value did it give?
**A.** 16%

**Q.** For `O=C1NC(=O)C(N2CCc3ccccc32)=C1c1ccccc1Cl` [SB-373598], which “%Inh” value is on record?
**A.** 39%

**Q.** `Fc1cccc(COc2nnc(-c3ccc4c(c3)CCO4)o2)c1` was tested. Which “%Inh” value did it give?
**A.** 0%

**Q.** Which “%Inh” value does the source give for `Cc1cccc(-c2nc(Nc3cccc(C(N)=O)c3)c3ccccc3n2)n1` [GW876019] here?
**A.** 0%

**Q.** `Cc1c(O)cccc1Nc1ccnc2ccc(C(F)(F)F)cc12.Cl` [GW466413] was tested. Which “%Inh” value did it give?
**A.** 0%

**Q.** Which “%Inh” value does the source give for `COc1ccc(Nc2nccc(-c3cccc(NC(=O)c4cc5cc(F)ccc5[nH]4)c3)n2)cc1` [GSK1229782] here?
**A.** 23%

**Q.** For `Cc1cc(NCC(c2ccccc2)c2ccccc2)nc(NCc2ccc(C(F)(F)F)cc2)n1` [GW497681], which “%Inh” value is on record?
**A.** 0%
